MARV entry inh: qHTS for inhibitors of binding or entry into cells for Marburg Virus; Marburg virus pseudotyped entry inhibition, cell reporter; Potency, µM (series often up to 37.8 µM), most hits filed as inhibitors; actives 1.8% (n = 300,000); calls by dose curve; tested in HEK293 cells
HCV inh: qHTS Assay for Inhibitors of Hepatitis C Virus (HCV) | AID 651820, 2012 | Potency, µM (highest dose often 41.8 µM), most hits filed as inhibitors | actives 3.4% (n = 340,000) | Huh7.5.1 HCVcc-Cre infection, luciferase reporter, 44 h; active = well fitted inhibition curve with a large enough effect; inconclusive = small, poorly fitted or top-dose-only effect, or another doubt; inactive = no such curve, though single readings can be large or run the other way
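1,000 cells/well; 4 h culture; + compound; + HCVcc-Cre (~0.5 moi); 44 h; luciferase substrate, RT 15 min; read 15 sec.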
HCMV antiviral: qHTS Assay for inhibitors of the human cytomegalovirus (HCMV). activity change, negative = inhibition, % at 57.5 µM. actives 4.5% (n = 410,000). HFF cells, HCMV-luciferase reporter, 72 h; stronger effect = lower value; in the data active = activity change below about -60%; inconclusive = no clear call, values can overlap the other calls; inactive = above about -39%
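Two-dose cell screen: HFF monolayers treated with compounds and infected with luciferase-expressing HCMV at 1 PFU/cell, 72 h at 37C, then lysed for luciferase measurement.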
Lassa entry inh: qHTS for Inhibitors of binding or entry into cells for Lassa Virus; Lassa virus pseudotype entry inhibition, cell reporter; actives 1.2% (n = 300,000); Potency, µM (highest dose often 37.9 µM), most hits filed as inhibitors; calls by dose curve; tested in HEK293 cells; also: nearly all actives have a fitted effect of over 50% in size
VACV mCherry inh: qHTS for Stage-Specific Inhibitors of Vaccinia Orthopoxvirus: mCherry Reporter Primary qHTS; Vaccinia virus mCherry reporter infection, fluorescence; Potency, µM (highest dose often 36.5 µM), usual class: inhibitors; actives 0.63% (n = 310,000); calls by dose curve; tested in A549 cells; also: nearly all actives have a fitted effect of over 35% in size
VACV Venus inh: qHTS for Stage-Specific Inhibitors of Vaccinia Orthopoxvirus: Venus Reporter Primary qHTS. Vaccinia virus Venus reporter expression, fluorescence. Potency, µM (top dose mostly 36.5 µM), most hits filed as inhibitors. actives 0.46% (n = 330,000); calls by dose curve; tested in A549 cells; also: nearly all actives have a fitted effect of over 30% in size
Hits are given with their value; - = inactive; ? = inconclusive; . = no result shown; + = active, no number; ! = repeats disagree; [ ] = dose if it differs, or a comment. Only some compounds are listed: those with a hit (about 7.8% of all), similar ones and a draw of the others.

SMILES | MARV entry inh | HCV inh | HCMV antiviral | Lassa entry inh | VACV mCherry inh | VACV Venus inh
Cc1ccc2[nH]c(C)c([N+](=O)[O-])c2c1 | . | . | - | . | . | .
CN1CCC(N(C)c2nc(-c3ccc([N+](=O)[O-])cc3)nc3ccccc23)CC1 | 11µM | 4.5µM | - | ? | ? | 10µM
CCN(C(=O)Cn1nc(Cc2ccncc2)c2ccccc2c1=O)c1cccc(C(F)(F)F)c1 | - | . | - | - | - | -
CN(C)C(CNC(=O)c1cccc(S(=O)(=O)N(C)C)c1)c1ccccc1 (stereo unspecified) | - | - | - | ? | - | -
CNc1cncc(-c2c(OC)cccc2OC)n1 | . | . | -103 | . | - | -
COc1ccccc1Nc1ccc(Nc2ccccc2OC)nn1 | - | - | - | - | - | -
O=C(NCCO)c1cc2c([nH]c3ccccc32)c(-c2ccc(F)cc2)n1 | - | 11µM | - | - | - | -
CCN(CC(=O)Nc1ccc(S(=O)(=O)N2CCCC2)cc1)CC(=O)Nc1ccccc1C(F)(F)F | . | 11µM | - | . | . | .
CCN(CC)CCOC(=O)c1ccc(NC(=O)CCCN2C(=O)/C(=C\c3cccs3)SC2=S)cc1 | . | 10µM | - | . | . | .
CC(C)(C)n1cc(C(=O)c2ccc3ccccc3c2O)cn1 | 3.98µM | - | ? | 12.6µM | - | -
CCOC(=O)C(CC)Sc1ccc2nnc(CCNS(=O)(=O)c3ccc(C)cc3)n2n1 (stereo unspecified) | . | . | - | - | - | -
CCc1ccc(C=C2SC(=S)N(CCCC(=O)Nc3ccc(C(=O)O)cc3)C2=O)cc1 | . | . | ? | . | - | -
COc1ccccc1CNS(=O)(=O)c1ccc2[nH]c3c(c2c1)CCCCC3 | . | . | - | ? | - | -
CCC(C(=O)NCc1cc(OC)ccc1OC)n1nc(C)c2sc3ccccc3c2c1=O (stereo unspecified) | - | . | - | - | - | -
COc1ccc(OC)c(/C=C/c2ccccc2)c1 | . | . | . | . | - | -
CCc1ccccc1NC(=O)CCCn1c(=O)c2cccn2c2ccccc21 | . | . | - | ? | - | -
Cc1ccc2c(c1)C/C(=C/c1ccc(N(C)C)cc1)C2=O | . | . | . | . | - | -
COC(=O)c1ccccc1NC(=O)c1ccc2c(c1)CCN2S(=O)(=O)c1ccc(C)cc1 | - | . | - | - | - | -
O=C(COc1ccccc1[N+](=O)[O-])Nc1ccc(NC(=O)c2cc3ccccc3o2)cc1 | ? | 11µM | ? | ? | - | -
O=C(Nc1ccc(O)cc1)c1ccccc1OCc1ccccc1 | . | 14µM | -77 | . | . | .
O=C(Nc1n[nH]c2cc(-c3cc(F)ccc3F)ccc12)C1CC1 | . | . | . | 25µM | . | .
NC(=O)c1ccc[n+](CC(=O)c2ccccc2)c1 | ? | 0.56µM | - | - | ? | -
CC(C)[C@H]1COCCS(=O)(=O)N1Cc1ccc(Cl)cc1 | . | - | - | . | 25µM | ?
O=C(N/N=C/c1ccc(-c2ccc([N+](=O)[O-])cc2)o1)[C@H]1C[C@@H]1c1ccccc1 | - | ? | - | ? | - | -
COc1ccc(C(C)=O)cc1CSc1nnnn1-c1ccc(O)cc1 | . | - | - | . | . | .
SMILES | MARV entry inh | HCV inh | HCMV antiviral | Lassa entry inh | VACV mCherry inh | VACV Venus inh
COc1ccc(-n2ccnc2SCC(=O)Nc2ccc3c(c2)OCO3)cc1 | . | . | -74.4 | - | - | -
O=C(Nc1ccc2c(c1)CCCN2C(=O)c1cccs1)c1c(F)cccc1F | . | ? | -75 | ? | - | -
COc1cc(C(C)=O)ccc1OCCCN1CCC(c2noc3cc(F)ccc23)CC1 | . | . | - | . | . | .
C[C@@H](C(=O)NCC1CC1)[C@@H]1C[C@@]1(C)[C@@H](NC(=O)OCc1ccccc1)c1ccccc1 | - | 0.56µM | - | ? | - | -
Cc1sc(N)nc1-c1ccc(Oc2ccccc2)cc1 | . | 14.1µM | - | . | . | .
Cc1c(C(c2ccc(O)cc2)c2c(C)n(C)n(-c3ccccc3)c2=O)c(=O)n(-c2ccccc2)n1C | - | - | - | - | - | -
Cc1ccc2nc3n(c(=O)c2c1)-c1cc2ccccc2cc1C(=O)NC3Cc1ccccc1 (stereo unspecified) | . | . | - | . | - | ?
Cc1ccc2nc(NC(=O)CSCC(=O)OCC(=O)c3ccccc3)sc2c1 | ? | - | - | 5.8µM | - | -

Screening data from PubChem.
